Bioassay records from PubChem.
DAX1 inh-1: inhibits human nuclear receptor DAX1; P51843; HEK293 Gal4-DAX1 luciferase reporter, luminescence; AID 504766; inhibition, % at 6.75 µM; 340,000 tested, 0.99% active;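 active = inhibition above the mean over all tested compounds plus 3 SD, cut at about 4.2% in these data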;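 note: 0% = DAX1-transfected cells with DMSO and 100% = empty-vector control cells with DMSO; inhibition shows as a rise in luminescence from relieved DAX1 repression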
hcDAF-12 act: activators of H. contortus DAF-12 nuclear receptor; HEK293 hcDAF-12 lit1-tk-luc reporter, luminescence; 0% DMSO, 100% Δ7-dafachronic acid; activation, % at 6.8 µM; 370,000 tested, 1.4% active; AID 652067;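 active = activation above the mean of all tested compounds plus 3 SD, cut at about 5.5% in these data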;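 note: 100% = response to 3 µM Δ7-dafachronic acid high control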
Wee1 degr inh: human Wee1 degradation inhibition, primary screen. HeLa Luc-Wee1K328M stability, luciferase luminescence; 100% = proteasome inhibitor MG132 effect. P30291. 220,000 tested, 1.2% active. reporter increase, % at 5 µM. AID 1321;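 active = activation above the mean of all tested compounds plus 3 SD, set per screening run, cut at about 8.8% in these data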;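 note: cells exposed to compound for 20 h before luminescence read; 0% = DMSO alone and 100% = MG132 at 30 µM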
Target sequence (P30291 whole entry K328M): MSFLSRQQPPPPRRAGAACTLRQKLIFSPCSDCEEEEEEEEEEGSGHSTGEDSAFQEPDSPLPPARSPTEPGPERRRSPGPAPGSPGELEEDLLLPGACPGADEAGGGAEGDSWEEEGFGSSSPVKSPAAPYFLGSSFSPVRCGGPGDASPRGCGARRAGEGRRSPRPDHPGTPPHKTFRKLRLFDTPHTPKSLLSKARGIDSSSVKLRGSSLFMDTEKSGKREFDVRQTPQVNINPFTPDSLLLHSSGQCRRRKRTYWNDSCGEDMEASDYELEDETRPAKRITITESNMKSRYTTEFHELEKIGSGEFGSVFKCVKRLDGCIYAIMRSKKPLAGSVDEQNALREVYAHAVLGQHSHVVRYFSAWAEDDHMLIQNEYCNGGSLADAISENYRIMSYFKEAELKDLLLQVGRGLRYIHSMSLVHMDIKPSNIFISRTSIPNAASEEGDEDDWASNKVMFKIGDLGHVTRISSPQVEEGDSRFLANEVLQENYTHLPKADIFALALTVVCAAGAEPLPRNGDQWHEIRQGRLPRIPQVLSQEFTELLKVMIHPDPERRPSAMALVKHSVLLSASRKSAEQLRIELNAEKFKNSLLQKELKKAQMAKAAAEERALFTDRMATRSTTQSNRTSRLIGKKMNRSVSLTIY
DAX1 inh-2: inhibitors of DAX1 repression of SF-1 activated StAR promoter; AID 652010; 370,000 tested, 1.1% active; HEK293T StAR-luciferase reporter, SF-1/DAX-1 repression relief; inhibition, % at 6.8 µM;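 active = inhibition above the mean over all tested compounds plus 3 SD, cut at about 3.6% in these data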;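 note: 0% = DAX-1 cells with DMSO and 100% = cells lacking DAX-1 with DMSO; higher inhibition means more luminescence from relief of DAX-1 repression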
ssDAF-12 act: activators of S. stercoralis DAF-12 nuclear receptor; AID 652126; HEK293 ssDAF-12/GRIP1 lit1-tk-luc reporter, luminescence; % of 3 µM dafachronic acid response; activation, % at 6.8 µM; 370,000 tested, 1% active;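 active = activation above the mean over all tested compounds plus 3 SD, cut at about 0.9% in these data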;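 note: 0% = DMSO-only wells and 100% = 3 µM delta7-dafachronic acid wells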
hgDAF-12 ag: activates the H. glycines DAF-12 receptor ligand-binding domain; HEK293 GAL4-hgDAF12 UAS-luciferase reporter, agonist luminescence; normalized to butyrate control; activation, % at 6.8 µM; 370,000 tested, 1.8% active; AID 687014;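 active = activation above a cutoff set at the mean of all screened compounds plus 3 SD, cut at about 10% in these data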;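 note: 0% = DMSO wells and 100% = sodium butyrate wells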
* = called active by the depositor; · = not tested or not shown. Compounds with a hit are over-represented: about 4.6% of the library has one in this group of screens.

SMILES	DAX1 inh-1	hcDAF-12 act	Wee1 degr inh	DAX1 inh-2	ssDAF-12 act	hgDAF-12 ag
Cn1nc(-c2ccc(Cl)cc2)c2cc(C(=O)N3CCN(c4ccccc4)CC3)sc21	0	5.7*	0	0	0	2
Cc1occc1C(=O)NNC(=S)Nc1ccccc1	2	1	4	2	0	12*
CCCc1cc(C(=O)NCCc2ccccc2)no1	0	4	2	4	-1	11*
C[n+]1c(/C=C/c2ccc3c(c2)OCO3)ccc2ccccc21	6.0*	-2	-5	-1	-3	-6
COCCCn1c(SCC(=O)Nc2cccc(C)n2)nnc1-c1ccco1	1	0	-2	-1	-1	-1
CN(C)S(=O)(=O)c1ccc(NC(=O)c2ccccn2)cc1	2	2	6	3	0	13*
O=C1C=C(Nc2ccccc2)c2ccccc2C1=O	0	-1	-2	-2	-1	-8
CC(C)COC(=O)N1CCCCC1c1cc(C(=O)Nc2ccc3c(c2)OCO3)no1 (centres undefined)	·	-2	·	0	-1	-3
O=C(NC(Cc1c[nH]c2ccccc12)C(=O)O)c1cccc(S(=O)(=O)N2CCCCC2)c1 (centres undefined)	0	5.7*	·	0	-1	1
O=C(CSCc1ccccc1Cl)Nc1ccc2c(c1)OCCO2	5.8*	3	1	3	-1	11*
CCCC(C)(C)C(=O)N1CCC1(C)C(=O)NS(=O)(=O)c1ccccc1Cl (centres undefined)	·	0	·	1	-1	-1
Cc1ccc(C(=O)c2ccccc2C(=O)OCC(=O)N2C(C)CCCC2C)cc1 (centres undefined)	1	-2	·	0	-1	1
CCN(CCn1cccn1)C(=O)CCc1nnc(CCCc2ccccc2)o1	1	2	4	1	1.0*	13*
Cc1ccc(-n2c(SCC(=O)Nc3ccccc3-c3ccccc3)nnc2-c2ccccn2)cc1	·	-3	·	-1	-2	-2
CCOc1ccc(Nc2nc(-c3cccnc3)cs2)cc1	6.2*	4	·	1	0	8
COc1cc(OC)cc(-c2nc(-c3ccc(Br)cc3)no2)c1	1	2	-1	0	-1	0
COc1ccc(C(=O)Nc2ccc(Nc3ccccc3)cc2)cc1[N+](=O)[O-]	-2	-2	·	-1	-2	-3
CC1CCN(c2c(NCc3ccc(C(=O)N4CCN(C5CCCCC5)CC4)cc3)c(=O)c2=O)CC1	-1	1	3	2	-1	-1
Cc1cc(C)nc(-n2ncc3c2CCCC3=O)n1	5.4*	-3	-2	0	-1	0
Cc1ccc(S(=O)(=O)Nc2ccc(N(C)S(=O)(=O)c3ccc(C)cc3)cc2)cc1	0	-1	10*	0	-1	-2
COc1ccc2c(c1OC)C(=O)N(c1ccccn1)C2	1	5.8*	0	2	1.3*	13*
Clc1ccc(/C=N/Nc2ncnc3nc[nH]c23)cc1	4.9*	-1	1	2	-2	3
CC(C)C[C@H]1CN=C(Nc2ccccc2)N1CCc1cccc(F)c1	0	·	·	·	·	·
O=C1CCC[C@H]2C[C@H](NCc3ccc(Cl)c(Cl)c3)CC[C@]23CCCN13	·	-1	·	·	-1	-1
C/C(=C\C(=O)c1ccccc1)Nc1ccc(O)cc1	-1	-1	1	-1	1.1*	-3
SMILES	DAX1 inh-1	hcDAF-12 act	Wee1 degr inh	DAX1 inh-2	ssDAF-12 act	hgDAF-12 ag
Cc1cc(NC(=O)c2ccccc2Cl)ccc1NC(=O)c1ccccc1Cl	-1	-3	·	0	0	-1
C/C(CC(=O)Nc1ccc(Br)cc1)=N\NC(=O)c1cccc(O)c1	5.7*	0	·	1	-1	0
NC1=NN=C(c2ccc3c(c2)OCCO3)CS1	-1	3	-2	4.5*	-1	13*
O=C(COc1ccc([N+](=O)[O-])cc1)NC(=O)NC1CCS(=O)(=O)C1 (centres undefined)	2	0	·	1	-1	-1
Cc1ccc2nc3ccc(N4CCCC4)nn3c(=O)c2c1	0	0	0	1	-1	8
COc1cccc(-c2nc(NCc3cccnc3)c3ccccc3n2)c1O	0	5.9*	·	0	0	3
CCCCNC(=O)c1nc(C2CCN(S(=O)(=O)c3ccc(OC(F)(F)F)cc3)CC2)oc1-c1ccccc1	·	-1	·	-1	-1	-3
COc1ccc(S(=O)(=O)Nc2cccc3c2O[C@H](CN(C)C(=O)Nc2ccc4c(c2)OCO4)[C@@H](C)CN([C@H](C)CO)C3=O)cc1	1	-2	·	-1	-1	-2
CCOC(=O)NC(=O)/C(N=Nc1ccc(C(F)(F)F)cc1)=C(\C)O	0	0	9.9*	0	0	1
CN(C)c1ncccc1-c1nc2ccccc2s1	-1	-2	-4	0	-1	2
O=C(Nc1nccs1)c1cc2c(s1)-c1ccccc1OC2	2	5	5	3	0	10*
Cc1cc(C)nc(/N=C(\N)Nc2ccc(OCCC(C)C)cc2)n1	-3	-4	·	-1	-2	-6
CSc1nccc(N/N=C/c2ccccc2)n1	5.1*	2	·	0	0	11*
CCCCSc1nnc(-c2ccccc2N)c(=O)[nH]1	0	5.9*	1	1	0	11*
COc1ccc(C(C)c2cn(C)c3ccccc23)cc1 (centres undefined)	·	2	·	-1	0	0
CCCCn1c(=O)c(CCC(=O)OCC(=O)Nc2cccc3ccccc23)nc2ccccc21	0	1	0	0	1.6*	-2
CCC(C)[C@H](NC(=O)N1CC(=O)Nc2ccccc21)C(=O)N[C@@H](Cc1c[nH]c2ccccc12)C(=O)O (some centres undefined)	4	5.9*	·	1	0	-2
CCOc1ccccc1C(=O)Nc1cc(Cl)ccc1O	-1	1	4	0	-1	1
Cc1ccc2[nH]c(SCC(=O)N3CCOCC3)nc2c1C	3	5.7*	5	0	0	9
OC(c1ccc(Cl)c(F)c1)c1ncc(-c2cccc3ccccc23)[nH]1 (centres undefined)	·	-1	·	-3	0	2
COc1ccc(NC(=O)CSc2nc(=O)n(CCN(C)C)c3c2CCCC3)cc1OC	-1	0	·	0	-1	0
COc1cccc(-c2ccc(SCC(=O)c3ccccc3)nn2)c1	0	-3	4	0	-2	3
